Assay outcomes: PubChem, National Center for Advancing Translational Sciences (NCATS)
An excerpt weighted towards active compounds, which were near 19% of everything screened.
TDP1 cell noCPT: qHTS for Inhibitors of human tyrosyl-DNA phosphodiesterase 1 (TDP1): qHTS in cells in absence of CPT; hit rate 15% among 420,000; Potency, µM (doses to about 46.2 µM), inactives show top-dose activity change, negative = growth inhibition, usual class: inhibitors; AID 686978, 2013; DT40 Tdp1-/- hTDP1 cells, no CPT, ATP luminescence, 48 h; further: potency means the concentration at half of the fitted maximal effect; nearly all actives have a fitted effect of over 55% in size
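Growth kinetics read by CellTiter-Glo luminescence after ≥48 hr at 37 °C. Cells: DT40 Tdp1-/- stably carrying human TDP1, 400 per well, compound exposure in the absence of CPT (DMSO vehicle).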
IL1B secr inh: inflammasome signaling inhibition, IL-1 beta readout | THP-1 LPS/ATP IL-1B secretion, AlphaLISA, 16 h; active compounds read low | activity change, % at 57.5 µM | hit rate 4.7% among 360,000 | AID 743279; in the data active means activity change below about -50%; inconclusive means mostly about -30% to -49%
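THP-1 cells pretreated 1 hr with compounds (up to 57.5 uM final), then stimulated with LPS (250 ng/mL final) plus ATP (1.25 mM final); secreted IL-1B measured by AlphaLISA after 16 hr, decreased signal indicating inhibition.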
HT1080NT lethal: kills 2HG-producing HT-1080-NT fibrosarcoma cells; HT-1080-NT fibrosarcoma viability, CellTiter-Glo ATP luminescence, 48 h; hit rate 1.6% among 360,000; Potency, µM (doses to about 46.1 µM), inactives show top-dose activity, negative = less viability, hits mostly cytotoxic;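 further: NT is the 2HG producing partner of a matched IDH1 knockdown line; potency means the concentration at half of the fitted maximal effect; 0% = DMSO-treated cells and -100% = media-only wells without cells; nearly all actives have a fitted effect of over 55% in size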
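HT-1080-NT; 750 cells/well; 5% FBS RPMI; 48 h compound, 37 degrees C; CellTiter-Glo luminescence; curve fitting and curve-class assignment.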
TDP1 cell CPT: DT40-hTDP1 cell growth loss with CPT; chicken DT40 Tdp1-/-;hTDP1 cells + 20 nM CPT, ATP luminescence, 48 h; Potency, µM (top dose mostly 46.2 µM), for the others: at the top dose activity change, negative = growth inhibition, hits mostly inhibitors; hit rate 12% among 420,000; further: potency means the concentration at half of the fitted maximal effect; nearly all actives have a fitted effect of over 55% in size
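Chicken DT40 Tdp1-/- cells complemented with human TDP1, 400 cells/well, exposed to compounds plus 20 nM camptothecin for at least 48 h at 37 C; viability read as ATP content by CellTiter-Glo luminescence.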
HT1080 IDH1KD tx: toxicity to HT-1080 IDH1 knockdown cells (counter line) | HT-1080 IDH1 knockdown viability, ATP luminescence, 48 h | Potency, µM (top dose mostly 46.1 µM), for the others: at the top dose activity, negative = toxicity, most hits filed as cytotoxic | hit rate 2% among 360,000 | AID 686971;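 further: potency means the concentration at half of the fitted maximal effect; 0% = DMSO wells and -100% = cell-free medium wells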
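Knockdown cells (IDH1KD HT-1080) received compounds 2 h after plating at 750 cells/well and were kept 48 h at 37 °C in 5% FBS RPMI. A CellTiter-Glo luminescence read gave % activity for curve fitting.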
* hit, by the source's call; ? = inconclusive; nt = not tested or not shown; [ ] = another dose, or the depositor's remark. Unless noted, the call rests on the fitted dose curve; in most records, active means well fitted curve in the direction sought with a large enough effect; inconclusive means small, poorly fitted or top-dose-only effect, or another doubt; inactive means no such curve, though single readings can be large; an effect the other way counts as inactive or inconclusive. Unless noted, on the % scale 0 is the no-effect control and ±100 the full control effect.

SMILES	TDP1 cell noCPT	IL1B secr inh	HT1080NT lethal	TDP1 cell CPT	HT1080 IDH1KD tx
CN1/C(=C/C(=O)COC(=O)CN2C(=O)C3CC=CCC3C2=O)C(C)(C)c2ccccc21 (centres undefined)	16µM*	-11	-7%	?	-19%
COc1cc(C(=O)NC(=S)Nc2ccc3c(c2)OCO3)cc(OC)c1OC	-8%	-1	-3%	-2%	-12%
CN(C(=O)C=Cc1ccco1)c1ccccc1	?	-5	23%	?	14%
COc1cccc2cc(-c3nnc(Nc4ccccc4C)s3)c(=O)oc12	8.2µM*	nt	nt	?	nt
Cc1nn(C2CCS(=O)(=O)C2)c(Cl)c1/C=C/C(=O)OCC(=O)c1cc(C)n(-c2ccc(F)cc2)c1C (centres undefined)	16µM*	-18	-18%	21µM*	?
COCCNC(=O)c1ccc(-c2ccc(OC)cc2C)c2ccoc12	?	-30	-63%	?	-16%
COc1ccc(-c2[nH]nc3nc(N4CCN(C(=O)c5ccoc5)CC4)cc(C(F)(F)F)c23)cc1	8.2µM*	-27	?	8.2µM*	?
Cn1cc(C(=O)N/N=C/c2cccs2)c2ccccc21	8.2µM*	-11	-30%	6%	?
Cc1ccc(S(=O)(=O)N(C)CC(=O)N(C)Cc2cccs2)cc1	-26%	9	4%	-14%	3%
CCc1noc(C)c1C(=O)Nc1nc(-c2cc(OC)ccc2OC)cs1	21µM*	-11	-18%	?	-16%
CC1=C(C(=O)N2CCCCCC2)CC(CC(=O)NCCN2CCOCC2)C(=O)N1Cc1ccc(F)cc1 (centres undefined)	-4%	12	18%	-10%	27%
Cc1cc(NC(=O)c2cnn3c(C(F)(F)F)cc(-c4ccccc4)nc23)no1	23µM*	-69*	0%	13µM*	0%
Cc1ccc(C)c(C2C(C#N)=C(N)Oc3cc(C)oc(=O)c32)c1 (centres undefined)	-3%	7	15%	0%	14%
Cc1nn(C)c(C)c1Nc1ccc(N2C(=O)C3CC=CCC3C2=O)cc1[N+](=O)[O-] (centres undefined)	?	47	0%	?	-22%
COc1ccc(N=c2scc(C)n2CCCN2CCCC2=O)cc1	15%	15	10%	0%	19%
CC(=O)c1ccc(Nc2nc3c(S(=O)(=O)c4ccccc4)nnn3c3ccc(Cl)cc23)cc1	-26%	nt	nt	?	nt
CCOc1ccc(Br)cc1S(=O)(=O)Nc1cccc(S(=O)(=O)N2CCOCC2)c1	-12%	33	2%	-17%	-6%
CCOC(=O)C1CCN(S(=O)(=O)c2cc(C(=O)N3CCCCC3)ccc2OC)CC1	-11%	0	0%	-19%	4%
COc1cccc(OC)c1C(=O)Nc1nc(COc2ccccc2)cs1	?	9	1%	-26%	-10%
COc1cccc(-c2ccc3c(N)c(C(=O)c4ccc(Cl)cc4)sc3n2)c1	7.3µM*	nt	nt	8.2µM*	nt
COc1ccc(-c2nnc(SCC(=O)Nc3ccc(C)c(C)c3)s2)cc1	?	nt	nt	-28%	nt
CCCS(=O)(=O)c1c(S(=O)(=O)CCC)c2ccc(C(C)=O)cn2c1C(=O)OC	-7%	-136*	-12%	?	-5%
COCCNCCCCOc1ccc(Br)cc1C	23µM*	-29	?	?	-26%
Cn1cnc2c(ncn2[C@@H]2O[C@H](CO)[C@@H](O)[C@H]2O)c1=N	1%	nt	nt	1%	nt
C=CCN=c1scc(-c2ccc(F)cc2)n1/N=C/c1ccccn1	2.6µM*	?	-1%	2.6µM*	?
SMILES	TDP1 cell noCPT	IL1B secr inh	HT1080NT lethal	TDP1 cell CPT	HT1080 IDH1KD tx
COc1cccc(C(=O)NCCCNc2nc3cc(C)cc(C)c3cc2C#N)c1	26µM*	0	5%	?	2%
COc1ccc(Oc2ncc3nc(C)c(=O)n(Cc4ccc(F)cc4)c3n2)cc1	21µM*	nt	nt	?	nt
O=C(CC(=O)N/N=C\c1c(Cl)cccc1Cl)NCc1ccccc1	-25%	19	-15%	-22%	-5%
CN(C(=O)COC(=O)c1nc(Cl)c(Cl)c(Cl)c1Cl)C1CCS(=O)(=O)C1 (centres undefined)	21µM*	-99*	16µM*	21µM*	5.8µM*
CCc1nc2ccc(C(=O)N3CCNC(=O)C3)cn2c1N(C)CCC(C)C	-25%	-11	13%	-8%	20%
CCC(C(=O)NC1CCCC1)N(C(=O)Cn1nnc(-c2ccc(C)o2)n1)c1ccc(F)cc1 (centres undefined)	?	-13	17%	-19%	12%
CN(CC(=O)Nc1ccc(Cl)c(C(F)(F)F)c1)C(=O)CNC(=O)C1CCCCC1	16µM*	10	0%	?	-3%
O=C(c1ccc(Nc2nc3ccccc3n3nnnc23)cc1)N1CCN(c2cccc(C(F)(F)F)c2)CC1	18µM*	nt	nt	?	nt
COc1ccc(C2C=C(c3ccccc3)Nc3nc(NC(=O)/C=C/c4ccc(Cl)cc4)nn32)cc1 (centres undefined)	12µM*	nt	nt	15µM*	nt
CN(C)c1nc(OCCNC(=O)Nc2ccccc2)nc(N2CCCCC2)n1	-16%	-20	-19%	8%	-10%
Cc1nc(C)c(CC(=O)N2CCOc3ccc(CN4CCN(c5ccccn5)CC4)cc3C2)s1	7.3µM*	nt	nt	?	nt
Cc1cc2nccnc2cc1C	-3%	6	1%	0%	4%
CC(=O)Nc1cccc(-c2ccnc3c2CC(C(=O)NCC2CC2)O3)c1 (centres undefined)	?	36	-20%	?	?
CC1=C(C(=O)Nc2ccccc2Br)C2(CCC(C)CC2)OC1=O (centres undefined)	-24%	nt	nt	4%	nt
Cc1ccc(S(=O)(=O)N2CC3(O)CN(C(=O)OC(C)C)N(C(=O)OC(C)C)CC3(OC(=O)NCC3CCCCC3)C2)cc1 (centres undefined)	?	?	?	16µM*	?
CCN(CC(=O)Nc1ccc(OC)cc1)C(=O)c1ccc2c(c1)NC(=O)CS2	-33%	33	0%	-12%	-9%
